Structures are written as SMILES. Active and inactive are the calls of the source.

A short description of assay [1]: binders of probe aFSTL3 on microarray, primary screen, stem cell growth factor project, biochemical, small-molecule microarray, fluorescence 635/667 (AID 1064).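 Also: measures binding of the biotinylated anti-FSTL3 antibody to printed compounds.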 The note with it: higher = more signal.
Assay [2] is described as follows: binders from COS7 lysate, DM2A8 probe, primary screen, torsin A project, cell lysate, small-molecule microarray, fluorescence 635/667 (AID 1065). The note with it: higher = more signal, COS7 lysate expressing mutant human TOR1A.
Assay [3] is described as follows: binders of probe aFGF2 on microarray, primary screen, stem cell growth factor project, biochemical, small-molecule microarray, fluorescence 635/667 (AID 1067).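 Also: measures binding of biotinylated aFGF2 protein to printed compounds on slides; z-score merges feature fluorescence and signal-to-noise across triplicate slides.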 The following applies: higher = more signal.
Assay [4] in a line: binders of probe aFGF10 on microarray, primary screen, stem cell growth factor project, biochemical, small-molecule microarray, fluorescence 635/667 (AID 1071).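 Also: score merges 667 nm spot intensity and signal to noise from triplicate slides.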 The following applies: higher = more signal.
Assay [5] deals with Neurogenic locus notch homolog protein 2 (Homo sapiens) (UniProt Q04721). As to the kind of experiment: Notch2 binders on small-molecule microarrays, primary screen, biochemical, small-molecule microarray, 635 nm fluorescence, stem cell growth factors (AID 1073). The following applies: Notch2 binding, higher = more signal.
Neurogenic locus notch homolog protein 2 (Homo sapiens), sequence (Q04721 whole entry, looked up, canonical isoform): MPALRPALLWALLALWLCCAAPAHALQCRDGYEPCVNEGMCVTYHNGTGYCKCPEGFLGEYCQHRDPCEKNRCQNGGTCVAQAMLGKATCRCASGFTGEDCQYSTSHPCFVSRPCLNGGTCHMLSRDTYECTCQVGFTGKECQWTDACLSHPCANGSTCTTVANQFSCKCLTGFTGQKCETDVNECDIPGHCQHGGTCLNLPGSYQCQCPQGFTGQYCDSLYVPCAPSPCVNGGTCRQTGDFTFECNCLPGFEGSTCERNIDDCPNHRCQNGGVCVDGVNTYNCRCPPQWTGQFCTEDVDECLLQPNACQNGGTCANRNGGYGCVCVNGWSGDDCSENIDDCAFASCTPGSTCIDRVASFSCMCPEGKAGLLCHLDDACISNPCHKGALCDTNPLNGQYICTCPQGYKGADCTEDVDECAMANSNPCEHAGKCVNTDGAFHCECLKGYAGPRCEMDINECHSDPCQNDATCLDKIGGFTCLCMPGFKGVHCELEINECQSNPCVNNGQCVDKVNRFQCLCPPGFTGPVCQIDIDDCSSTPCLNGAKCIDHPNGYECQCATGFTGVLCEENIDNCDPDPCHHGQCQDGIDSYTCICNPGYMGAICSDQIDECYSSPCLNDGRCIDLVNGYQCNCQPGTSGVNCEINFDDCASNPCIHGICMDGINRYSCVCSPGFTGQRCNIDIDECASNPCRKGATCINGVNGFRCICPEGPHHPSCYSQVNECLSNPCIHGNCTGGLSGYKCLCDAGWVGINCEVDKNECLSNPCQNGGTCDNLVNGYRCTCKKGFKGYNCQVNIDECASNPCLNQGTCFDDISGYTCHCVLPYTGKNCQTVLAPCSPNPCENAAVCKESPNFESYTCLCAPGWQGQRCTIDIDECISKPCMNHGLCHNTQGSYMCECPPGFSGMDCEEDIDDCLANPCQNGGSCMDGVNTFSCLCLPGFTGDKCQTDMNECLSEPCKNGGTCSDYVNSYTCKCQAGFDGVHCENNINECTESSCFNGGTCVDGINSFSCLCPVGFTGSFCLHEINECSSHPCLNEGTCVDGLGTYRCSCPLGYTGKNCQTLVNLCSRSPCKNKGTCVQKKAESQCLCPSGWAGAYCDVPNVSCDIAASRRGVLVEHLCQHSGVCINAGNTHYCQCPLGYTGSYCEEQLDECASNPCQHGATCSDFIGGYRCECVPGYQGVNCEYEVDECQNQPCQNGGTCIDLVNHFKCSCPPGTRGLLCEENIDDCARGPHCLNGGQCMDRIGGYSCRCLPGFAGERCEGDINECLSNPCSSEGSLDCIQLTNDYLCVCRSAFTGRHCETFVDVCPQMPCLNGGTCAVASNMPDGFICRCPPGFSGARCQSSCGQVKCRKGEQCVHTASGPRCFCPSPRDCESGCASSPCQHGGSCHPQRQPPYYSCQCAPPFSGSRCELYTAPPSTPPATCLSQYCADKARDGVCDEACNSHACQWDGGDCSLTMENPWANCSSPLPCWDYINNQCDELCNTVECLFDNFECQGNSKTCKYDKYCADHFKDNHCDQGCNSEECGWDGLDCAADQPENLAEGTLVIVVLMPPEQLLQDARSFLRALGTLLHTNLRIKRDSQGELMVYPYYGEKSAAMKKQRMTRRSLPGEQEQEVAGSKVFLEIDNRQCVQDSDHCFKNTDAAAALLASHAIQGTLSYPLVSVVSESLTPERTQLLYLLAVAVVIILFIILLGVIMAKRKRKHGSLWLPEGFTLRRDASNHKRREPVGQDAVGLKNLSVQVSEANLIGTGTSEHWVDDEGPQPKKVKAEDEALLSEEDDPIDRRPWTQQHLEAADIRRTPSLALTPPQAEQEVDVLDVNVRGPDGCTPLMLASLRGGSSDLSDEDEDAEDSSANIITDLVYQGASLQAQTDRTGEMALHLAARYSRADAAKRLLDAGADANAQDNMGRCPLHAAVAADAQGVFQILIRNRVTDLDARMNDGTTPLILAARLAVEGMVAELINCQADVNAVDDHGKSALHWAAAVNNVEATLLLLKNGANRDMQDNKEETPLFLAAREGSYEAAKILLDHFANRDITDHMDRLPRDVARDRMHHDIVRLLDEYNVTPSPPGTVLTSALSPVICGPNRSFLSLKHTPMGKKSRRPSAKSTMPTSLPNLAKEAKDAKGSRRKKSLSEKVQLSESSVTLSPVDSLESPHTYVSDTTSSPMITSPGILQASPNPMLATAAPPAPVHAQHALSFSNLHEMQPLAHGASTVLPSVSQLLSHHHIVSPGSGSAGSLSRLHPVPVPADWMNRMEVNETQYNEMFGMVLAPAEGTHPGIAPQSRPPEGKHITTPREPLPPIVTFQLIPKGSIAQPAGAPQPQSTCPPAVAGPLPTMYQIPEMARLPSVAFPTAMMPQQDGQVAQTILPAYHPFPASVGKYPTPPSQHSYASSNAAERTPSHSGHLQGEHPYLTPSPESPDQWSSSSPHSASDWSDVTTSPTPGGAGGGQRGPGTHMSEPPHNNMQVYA
Assay [6] has as its target Pro-neuregulin-1, membrane-bound isoform (Homo sapiens) (UniProt Q02297). As to the kind of experiment: NRG1 binders on small-molecule microarrays, primary screen, psychiatric disease protein project, biochemical, small-molecule microarray, fluorescence 635/667 (AID 1075).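 Also: score combines 667 nm spot fluorescence with signal to noise.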 The following applies: NRG1 binding, 635 nm fluorescence, higher = more signal.
The test system of assay [7] is Neuregulin-1 EGF-like domain. As to the kind of experiment: binders of neuregulin-1 EGF-like domain, primary screen, biochemical, small-molecule microarray, 635 nm fluorescence (AID 1081).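 Also: binding of the protein to compounds printed on small-molecule microarray slides.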 The following applies: small-molecule microarray binding, higher = more signal.
A short description of assay [8]: FRG1 promoter luciferase signal modulators, primary screen, FRG1 inhibition for FSHD, cell-based, C2C12 myotubes, firefly/Renilla luciferase, luminescence (AID 1084). The note with it: higher = more signal, called active from +8 up or from −8 down.
A short description of assay [9]: binders of probe aFST on microarray, primary screen, stem cell growth factor project, biochemical, small-molecule microarray, fluorescence 635/667 (AID 1086).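 Also: score merges 667 nm fluorescence with signal-to-noise of each printed compound spot.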 The following applies: higher = more signal.
Assay [10] is described as follows: binders of probe aHhip on microarray, primary screen, stem cell growth factor project, biochemical, small-molecule microarray, fluorescence 635/667 (AID 1087).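 Also: score merges spot fluorescence at 667nm with spot signal to noise ratio.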 The following applies: higher = more signal.
The subject of assay [11] is PRMT1 (protein arginine N-methyltransferase 1). Briefly: PRMT1 binders on small-molecule microarrays, primary screen, biochemical, small-molecule microarray, 635 nm fluorescence (AID 1088).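 Also: binding of Prmt1 protein to compounds spotted on small-molecule microarray slides.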 The following applies: small-molecule microarray binding, higher = more signal.
The nature of assay [12]: yeast growth modulation, basal conditions, primary screen, YJM789 clinical isolate, OD600, 24 h (AID 1089).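 Also: growth of clinical yeast isolate S. cerevisiae YJM 789 seeded 1000 cells per well; test concentration not given here.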 The note with it: S. cerevisiae YJM789 growth, higher = more signal, called active from +8 up or from −8 down.
Assay [13] is described as follows: fission yeast growth modulation, primary screen, strain 972, OD600, 24 h, no modulator (AID 1090).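 Also: basal condition with compound alone and no growth modifier present; test concentration not given here.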 The note with it: S. pombe 972 growth, higher = more signal, called active from +8 up or from −8 down.
Assay [14] is described as follows: S. cerevisiae growth modulation with rapamycin, primary screen, strain BY4716, OD600, 96 h (AID 1091). Also: test concentration not given here. The following applies: higher = more signal, called active from +8 up or from −8 down.
Assay [15] deals with Torsin-1A-interacting protein 2 (Homo sapiens) (UniProt Q8NFQ8). Briefly: LULL1 binders on small-molecule microarray, primary screen, cell lysate, human LULL1 lysate, 635/667 nm fluorescence (AID 1092).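 Also: score merges per-feature 667 nm fluorescence with signal-to-noise.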 The following applies: hLULL1 lysate binding, 635 nm fluorescence, higher = more signal.
Torsin-1A-interacting protein 2 (Homo sapiens), sequence (Q8NFQ8 whole entry, looked up): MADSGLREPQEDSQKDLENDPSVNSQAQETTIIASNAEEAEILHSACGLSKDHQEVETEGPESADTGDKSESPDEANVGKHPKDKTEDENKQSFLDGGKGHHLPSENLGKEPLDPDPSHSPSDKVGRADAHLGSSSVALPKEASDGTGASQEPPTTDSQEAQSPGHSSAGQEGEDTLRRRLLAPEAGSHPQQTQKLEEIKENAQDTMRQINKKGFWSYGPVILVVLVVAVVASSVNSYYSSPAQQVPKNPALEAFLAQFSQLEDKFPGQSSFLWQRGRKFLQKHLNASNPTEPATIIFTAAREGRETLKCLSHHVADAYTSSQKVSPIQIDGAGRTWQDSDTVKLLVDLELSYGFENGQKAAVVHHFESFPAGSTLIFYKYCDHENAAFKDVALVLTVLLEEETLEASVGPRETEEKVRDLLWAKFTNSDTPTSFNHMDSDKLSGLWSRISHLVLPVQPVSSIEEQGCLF
Assay [16] can be described thus: E. coli growth modulation, two-sided OD650, primary screen, E. coli filamentation project, strain DRC41, 24 h (AID 1093).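 Also: MC1000 strain lacking acrAB efflux and sulA so SOS filamentation is blocked; test concentration not given here.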 The note with it: OD650, 24 h, higher = more signal, called active from +8 up or from −8 down.
A short description of assay [17]: small-molecule microarray binders of probe aLefty2, primary screen, biochemical, biotinylated probe, 635/667 nm fluorescence (AID 1094).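 Also: score merges spot fluorescence near 667 nm with spot signal-to-noise ratio.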 The note with it: higher = more signal.
Assay [18] concerns Noggin (protein binding on small-molecule microarray). Briefly: Noggin binders on small-molecule microarray, primary screen, biochemical, 635/667 nm fluorescence (AID 1095).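 Also: score merges 667 nm feature fluorescence with signal to noise over triplicate slides.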 The note with it: 635 nm fluorescence, higher = more signal.
Assay [19] has as its target Neurogenic locus notch homolog protein 3 (Homo sapiens) (UniProt Q9UM47). As to the kind of experiment: NOTCH3 binders on small-molecule microarray, primary screen, biochemical, 635/667 nm fluorescence (AID 1096). The note with it: NOTCH3 binding, 635 nm fluorescence, higher = more signal.
Assay [20] in a line: small-molecule microarray binders of probe aEGFR, primary screen, biochemical, biotinylated probe, 635/667 nm fluorescence (AID 1097).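 Also: probe is a biotinylated anti-EGFR antibody binding compounds printed on slides; score combines fluorescence near 667 nm and signal to noise of each spot.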 The following applies: higher = more signal.

Pro-neuregulin-1, membrane-bound isoform (Homo sapiens), sequence (Q02297 whole entry, looked up, the tested form may be a part, canonical isoform): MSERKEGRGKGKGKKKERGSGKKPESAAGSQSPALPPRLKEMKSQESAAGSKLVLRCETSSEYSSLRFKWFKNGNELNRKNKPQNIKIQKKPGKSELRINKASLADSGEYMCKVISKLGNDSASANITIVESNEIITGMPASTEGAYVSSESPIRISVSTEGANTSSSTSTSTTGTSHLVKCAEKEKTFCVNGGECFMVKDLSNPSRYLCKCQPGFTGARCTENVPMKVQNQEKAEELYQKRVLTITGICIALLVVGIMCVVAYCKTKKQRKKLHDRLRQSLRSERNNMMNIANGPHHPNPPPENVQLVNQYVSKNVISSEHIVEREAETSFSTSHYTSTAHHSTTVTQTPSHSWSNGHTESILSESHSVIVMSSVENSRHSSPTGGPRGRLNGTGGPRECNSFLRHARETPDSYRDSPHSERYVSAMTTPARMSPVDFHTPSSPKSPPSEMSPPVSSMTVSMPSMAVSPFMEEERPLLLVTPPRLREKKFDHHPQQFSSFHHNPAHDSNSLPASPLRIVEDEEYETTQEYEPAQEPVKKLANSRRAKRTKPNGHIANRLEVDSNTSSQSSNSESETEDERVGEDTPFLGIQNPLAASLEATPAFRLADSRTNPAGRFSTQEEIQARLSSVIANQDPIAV

Turning to `[N-]=[N+]=Nc1ccccc1[C@@H]1OC(c2ccc(OCCCO)cc2)=N[C@]1(CCS(=O)(=O)c1ccccc1)C(N)=O`, the composite z-score in assay [1] is 0.109; in assay [2] it was -0.0445; in [3], 0.29; in [4], 0.829; in assay [5], 1.58; in [6], 1.63. In addition, the composite z-score was 1.23 in assay [7]; 2.08 in assay [9]; -0.213 in assay [10]; 1.55 in [11]; 3.64 in assay [15]; 0.588 in assay [17]. The composite z-score in [18] stood at 0.561; in [19] it was 0.91; in assay [20], 0.122. For the same compound, the z-score in assay [8] was 1.14 (inactive); in [12] it was 0.193 (inactive); in assay [13], -1.36 (inactive); in assay [14], 0.199 (inactive); in assay [16], 0.743 (inactive).

In the case of `CN(C)CCCCCCNC(=O)[C@@H]1C[C@@H]2C(=O)N[C@@H](Cc3ccccc3)C(=O)N2[C@@H]1c1ccc(O)cc1`, the composite z-score was 0.361 in assay [1]; 1.57 in assay [2]; 0.0127 in [3]; 0.439 in assay [4]; 0.644 in [5]; 1.07 in assay [6]. Also, the composite z-score in assay [7] is 1.42; in assay [9], 0.901; in assay [10], -0.0196; in assay [11] it was 1.53; in [15] it was 2.84; in [17], 0.195. For the same compound, the results for the composite z-score in [18], in assay [19] and in assay [20] were 1.8, 1.09 and 0.246, respectively. Also, the z-score in [8] is 3.06 (inactive); in [12], -0.18 (inactive); in assay [13] it was -0.899 (inactive); in assay [14], 0.0891 (inactive); in [16], -0.13 (inactive).

For the compound `CCOC(=O)C[C@H]1[C@H](OC(=O)c2ccc(C(=O)c3ccccc3)cc2)[C@@H](NC(=O)CC(C)C)c2cc(OCCCO)ccc2N1C(=O)c1ccc2ccccc2n1`, the composite z-score in assay [1] is -0.538; in [2], 0.154; in assay [3], -0.0715; in assay [4] it was 0.86; in [5], 1.28; in assay [6] it was 0.621. Moreover, the composite z-score in [7] is 1.22; in [9], 0.334; in assay [10], -0.137; in assay [11], 1.48; in [15] it was 1.99; in assay [17], 0.106. Also, the composite z-score was 0.693 in assay [18], 1.13 in assay [19] and -0.0565 in assay [20]. For the same compound, the z-score was -0.291 (inactive) in assay [8]; 1.09 (inactive) in assay [12]; 0.606 (inactive) in assay [13]; 0.607 (inactive) in [14]; 0.995 (inactive) in assay [16].

As to `CC(CO)N1C(=O)[C@@H]2C3C(=O)OCCC/C=C\[C@H]3OC23C=CCN(C(C)(C)C)C(=O)[C@@H]13` (stereo not given in full), the composite z-score was 0.104 in assay [1]; 0.733 in assay [2]; -0.0971 in [3]; 0.255 in assay [4]; 0.162 in assay [5]; 0.182 in assay [6]. Besides, the composite z-score in assay [7] is 1.17; in assay [9], -0.269; in [10], 0.0373; in assay [11], 0.0207; in assay [15], 0.478; in assay [17], -0.216. In addition, the composite z-score in assay [18] was 0.0872; in assay [19], 0.201; in [20] it was -0.0905. In addition, the z-score in assay [8] is -1.23 (inactive); in assay [12], -0.226 (inactive); in [13] it was -0.911 (inactive); in assay [14], -0.706 (inactive); in [16], -0.0054 (inactive).

As to `COC(=O)[C@@]1(Cc2ccc(F)cc2)[C@H]2c3cc(C(=O)N4CCCC4)n(CCCNc4ncc(C(F)(F)F)cc4Cl)c3C[C@H]2CN1C(=O)c1ccccc1`, the composite z-score in [1] is 0.785; in assay [2] it was -0.245; in assay [3], 0.222; in [4], 0.564; in assay [5], 1.66; in assay [6], 1.73. Besides, the composite z-score in assay [7] was 1.3; in assay [9], 0.977; in [10], 0.449; in assay [11] it was -0.954; in [15], 2.65; in [17] it was 0.83. Further, the composite z-score in [18] is -0.756; in assay [19] it was 0.696; in [20], 0.476. Moreover, the z-score in [8] was 0.506 (inactive); in assay [12], 1.62 (inactive); in assay [13], 2.15 (inactive); in [14], 2.65 (inactive); in assay [16], -0.87 (inactive).
